These results are taken from PubChem BioAssay AID1445 (SRMLSC, 2008).

The target of this assay is Aminopeptidase N (Plasmodium falciparum (isolate 3D7)) (UniProt O96935). In words: P. falciparum M1AAP inhibitors, biochemical, fluorogenic H-Leu-NHMec substrate, 1536-well (AID 1445).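 Further: plate controls were DMSO full reaction for no effect and no enzyme background for full effect.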 Conditions: recombinant M1AAP, H-Leu-NHMec fluorogenic kinetic assay.
[1] abbreviates: at 30 µM, hits give high values unless noted.

Hit rate of the full screen: of about 220,000 compounds, about 910 (0.41%) were called active. This is one part of a sample in which actives are shown more often than they occur. Entries with a potency or affinity are not part of this list. Unmarked numbers belong to inactive results.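 How the source made its calls: active means primary inhibition above the hit cutoff, then over 50% inhibition at one or more dose response concentrations (cut at about 23% in these data, passing the limit was not always enough); inconclusive means conflicting primary data, or primary hits not chosen for dose response; inactive means low primary inhibition, or under 50% at every dose.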 Where a SMILES comes first, the peptide text is derived from it. The star is where a group is joined. Boc = CC(C)(C)OC(=O)*

Aminopeptidase N (Plasmodium falciparum (isolate 3D7)), sequence (O96935 whole entry, looked up): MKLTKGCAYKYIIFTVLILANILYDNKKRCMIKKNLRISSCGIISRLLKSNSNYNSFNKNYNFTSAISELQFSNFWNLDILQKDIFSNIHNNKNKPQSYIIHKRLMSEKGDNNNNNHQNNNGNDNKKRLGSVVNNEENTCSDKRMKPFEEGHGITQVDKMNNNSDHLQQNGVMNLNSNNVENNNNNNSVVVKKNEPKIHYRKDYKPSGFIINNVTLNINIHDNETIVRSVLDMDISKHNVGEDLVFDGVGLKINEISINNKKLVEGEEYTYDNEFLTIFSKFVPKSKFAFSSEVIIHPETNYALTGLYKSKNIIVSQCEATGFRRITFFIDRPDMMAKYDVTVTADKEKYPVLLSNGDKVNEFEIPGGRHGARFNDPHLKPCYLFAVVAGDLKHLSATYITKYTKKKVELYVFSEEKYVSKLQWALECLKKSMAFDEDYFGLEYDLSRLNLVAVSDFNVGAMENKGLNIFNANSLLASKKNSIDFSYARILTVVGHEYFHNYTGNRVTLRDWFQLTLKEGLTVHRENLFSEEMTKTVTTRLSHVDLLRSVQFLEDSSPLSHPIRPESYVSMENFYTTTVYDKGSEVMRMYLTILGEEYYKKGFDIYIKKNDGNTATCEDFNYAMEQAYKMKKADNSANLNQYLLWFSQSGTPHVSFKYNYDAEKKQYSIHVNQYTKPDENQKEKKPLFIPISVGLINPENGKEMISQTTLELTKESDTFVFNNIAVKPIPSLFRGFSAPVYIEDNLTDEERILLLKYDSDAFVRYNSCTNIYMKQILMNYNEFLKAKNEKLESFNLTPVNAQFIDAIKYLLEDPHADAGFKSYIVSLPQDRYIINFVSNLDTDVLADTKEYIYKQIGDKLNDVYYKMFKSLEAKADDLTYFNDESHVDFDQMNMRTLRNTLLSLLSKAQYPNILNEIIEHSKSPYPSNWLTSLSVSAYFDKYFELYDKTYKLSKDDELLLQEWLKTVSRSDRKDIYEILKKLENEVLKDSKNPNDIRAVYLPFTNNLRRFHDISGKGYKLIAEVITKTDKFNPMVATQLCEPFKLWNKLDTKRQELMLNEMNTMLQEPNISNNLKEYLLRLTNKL

With `O=C(CSc1nc2nc(-c3cccs3)cc(C(F)(F)F)c2c(=O)[nH]1)Nc1ccc(F)c(F)c1`, the inhibition under setting [1] is 12.9%.

In the case of `CC(C)Oc1cccc(C(=O)C2CCCN(Cc3cnn(C(C)C)c3)C2)c1` (stereo unspecified), the inhibition under setting [1] is 3.98%.

For `CCN(CC)C(=O)C1CCCN(Cc2ccc(OC)c(C)c2)C1` (stereo unspecified), the inhibition under setting [1] is -5.17%.

Take `CNC(=S)N/N=C(\C)c1ccc2c(c1)OCO2`: the inhibition under setting [1] is 6.47%.

On to `Cc1c(Cc2ccccc2)c(=O)oc2cc(OC(=O)c3ccccc3)ccc12`, for which the inhibition under setting [1] was 1.43%.

Consider `O=c1c2cc(Cl)ccc2nc(-c2ccccc2)n1O`, for which the inhibition under setting [1] was 3.06%.

Regarding `COc1cc2c(cc1OC)CN(C(=O)CSc1nnc(C)s1)CC2`, the inhibition under setting [1] was 25.4% (active).

Turning to `CCOc1cc(C2C(C(=O)OC(C)C)=C(C)NC3=C2C(=O)CCC3)cc([N+](=O)[O-])c1O` (stereo unspecified), the inhibition under setting [1] was 21.4%.

On to `COc1ccc(NC(=S)N2CCN(C(=O)C3CCCO3)CC2)c(OC)c1` (stereo unspecified), for which the inhibition under setting [1] is 1.1%.

Take `Oc1ccc(Cl)cc1C=Nc1ccccc1Br`: under setting [1], the inhibition is 1.39%.

On to `CC(=O)c1ccccc1OC(=O)c1c(F)cccc1F`, for which, under setting [1], the inhibition was 3.59%.

In the case of `COc1ccc(C2CCCN2C(=S)Nc2ccccc2C)cc1OC` (stereo unspecified), the inhibition under setting [1] is -1.92%.

`CCOC(=O)c1cc(-c2cccc([N+](=O)[O-])c2)n[nH]1`: the inhibition under setting [1] is 0.83%.

On to `COc1cccc(-n2c(SCC(=O)NCc3ccco3)nnc2-c2c[nH]c3ccccc23)c1`, for which, under setting [1], the inhibition is 16.4%.

As to `O=C1C(C2=NC(c3ccccn3)C3C(=O)N(c4ccccc4)C(=O)C23)=C(O)c2ccccc21` (stereo unspecified), the inhibition under setting [1] was 3.12%.

As to `COc1ccc(C2CC(c3ccccc3)=NN2C(=O)COC(=O)C2CC2)cc1` (stereo unspecified), the inhibition under setting [1] was 8.28%.

For the compound `O=C(NNC(=O)c1ccc2ccccc2c1O)c1ccccc1Cl`, the inhibition under setting [1] is 25.2% (active).

For the compound `Cc1ccc(N2NC(=O)/C(=C/c3ccc(-c4ccc(Cl)c(C(=O)O)c4)o3)C2=O)cc1`, under setting [1], the inhibition is 5.62%.

As to `Cc1ccc(C)c(NC(=O)c2ccc3c(c2)N(Cc2ccc(F)cc2)C(=O)CS3=O)c1` (stereo unspecified), the inhibition under setting [1] is -7.55%.

Regarding `C/C(=N/N1CCN(c2ccccn2)CC1)c1ccc([N+](=O)[O-])cc1`, under setting [1], the inhibition is -1.3%.

As for `O=[N+]([O-])c1cccc(S(=O)(=O)NCCc2cn3ccccc3n2)c1`, the inhibition under setting [1] is -0.31%.

In the case of `Cc1ccc(CSc2nc3sc(C)c(C)c3c(=O)n2Cc2ccco2)cc1`, the inhibition under setting [1] was 9.77%.

With `Cc1ccc(CSC2=Nc3ccccc3C3=NC(CC(=O)NCc4ccco4)C(=O)N23)cc1` (stereo unspecified), under setting [1], the inhibition was 25.5% (active).

Regarding `Cc1[nH]c2ccccc2c1/C=N/Nc1cccc(C(=O)O)c1`, the inhibition under setting [1] is 11.9%.

As for `CCc1cc2c3c(c(=O)oc2cc1O)CCCC3`, under setting [1], the inhibition was 22.5%.

With `CCOC(=O)CC1C(=O)NCCN1S(=O)(=O)c1ccc(C)cc1` (stereo unspecified), under setting [1], the inhibition was -1.42%.

On to `CCn1c(SCC(=O)Nc2ccccc2C)nc2nc3c(cc2c1=O)COC(C)(C)C3`, for which the inhibition under setting [1] was 13.2%.

Turning to `CCOC(=O)c1c(C)nc2ccc(Cl)cc2c1-c1ccccc1`, under setting [1], the inhibition is 5.75%.

`Oc1ccccc1CNc1cnc2ccccc2c1`: the inhibition under setting [1] is 9.27%.

As for `CCNc1nc(SC(C)C(=O)Nc2ccccc2)nc(N(C)C)n1` (stereo unspecified), under setting [1], the inhibition was 0.28%.

For `Cc1[nH]n(-c2ccccc2)c(=O)c1N=Nc1ccccc1`, the inhibition under setting [1] was 4.86%.

Consider `N#CCCN1CCN(C(=S)c2ccc(-c3ccc(Cl)c(Cl)c3)o2)CC1`, for which the inhibition under setting [1] was 7.98%.

On to `CC1Cc2cc(/C(O)=C3\C(=O)C(=O)N(CCN(C)C)C3c3ccccc3F)ccc2O1` (stereo unspecified), for which the inhibition under setting [1] was -2.37%.

Take `COc1cccc(-n2c(C)cc(/C=C3/C(=N)N4C(=NC3=O)SN=C4S(C)(=O)=O)c2C)c1`: the inhibition under setting [1] is 16.2%.

With `Cc1cccc(NC(=O)C(NS(=O)(=O)c2ccc3c(c2)CCC(=O)N3)c2ccccc2)n1` (stereo unspecified), the inhibition under setting [1] is 2.64%.

Take `COc1cccc(C2c3c(-c4ccccc4)n[nH]c3C(=O)N2c2ccc(C(=O)O)cc2)c1` (stereo unspecified): under setting [1], the inhibition is 8%.

Turning to `COc1ccc(C)cc1-n1nnnc1SC/C(O)=C(\C#N)c1nc2ccccc2[nH]1`, the inhibition under setting [1] was -0.98%.

On to `CCOC(=O)C1CCN(C(=O)COc2ccc(N(C)S(=O)(=O)c3ccc(OCC)cc3)cc2)CC1`, for which, under setting [1], the inhibition is -2.18%.

Turning to `O=C(O)c1cc(-c2ccco2)nc2cc3ccccc3cc12`, the inhibition under setting [1] was 15.5%.

As to `CC(=O)NS(=O)(=O)c1ccc(N=c2ssc3c2-c2cc(C)ccc2NC3(C)C)cc1`, under setting [1], the inhibition was 9.04%.

Turning to `Cc1[nH]c2ccccc2c1/C=N/NC(=O)CNC(=O)c1cccs1`, the inhibition under setting [1] was 0.9%.

Take `Cc1onc(-c2ccccc2)c1NC(=O)Nc1c(-c2ccccc2)noc1C`: under setting [1], the inhibition was 5.84%.

On to `O=c1c2ccccc2nc2n1CC/C2=C\c1ccccc1[N+](=O)[O-]`, for which the inhibition under setting [1] was 1.69%.

Turning to `C/C(=N/NC(=O)CN1CCN(S(=O)(=O)c2ccc(Br)cc2)CC1)c1ccco1`, the inhibition under setting [1] is 3.47%.

With `CC(C)(C)NC(=O)CSc1nnc(Cc2ccccc2)n1CC1CCCO1` (stereo unspecified), under setting [1], the inhibition is 2.88%.

Consider `Cc1ccc(S(=O)(=O)c2c(N)n(Cc3ccco3)c3nc4ccccc4nc23)cc1`, for which the inhibition under setting [1] was 24.7% (active).

Take `CCn1cc(S(=O)(=O)Nc2ccccc2C(F)(F)F)cn1`: under setting [1], the inhibition was -0.46%.

Regarding `O=C(CSc1nc2ccccc2o1)Nc1cc(C(F)(F)F)ccc1N1CCOCC1`, the inhibition under setting [1] is 8.71%.

Take `CCCc1nc2ccccc2c(=O)n1/N=C/c1ccc(O)cc1`: the inhibition under setting [1] was -1.67%.

As for `COc1ccc(/C=C2/S/C(=N/S(=O)(=O)Cc3ccccc3)NC2=O)cc1OC`, under setting [1], the inhibition is 12.7%.

Turning to `CC(C)C(=O)N(c1ccc2oc(=O)sc2c1)S(=O)(=O)c1cccs1`, the inhibition under setting [1] is 6.95%.

Turning to `CCOCCCNS(=O)(=O)c1ccc(OC)c(Cl)c1Cl`, under setting [1], the inhibition was -1.01%.

Regarding `O=C(CSc1nc2ccsc2c(=O)n1Cc1ccccc1)NCc1ccco1`, under setting [1], the inhibition was -0.89%.

On to `CN(CC(=O)N1CCCCCC1)S(=O)(=O)c1ccc(Br)s1`, for which the inhibition under setting [1] was 8.78%.

With `O=C(CCCN1C(=O)/C(=C/c2ccco2)SC1=S)Nc1cccc(C(=O)O)c1`, the inhibition under setting [1] is 6.76%.

On to `O=C(NCCc1ccccc1)C1CCN(C(=O)c2sccc2-n2cccc2)CC1`, for which, under setting [1], the inhibition was 5.4%.

Turning to `COc1cc(/C=C(/C#N)c2nc(-c3cc4ccccc4oc3=O)cs2)cc([N+](=O)[O-])c1O`, the inhibition under setting [1] is 11%.

Regarding `COc1ccc(S(=O)(=O)N2CCC(C(=O)Nc3ccc4c(c3)OCCO4)CC2)cc1OC`, under setting [1], the inhibition was 1.25%.

For `Cc1ccc(-c2cn3cccnc3n2)cc1NC(=O)c1ccc(Br)o1`, the inhibition under setting [1] is 24.6% (active).

Consider `COc1ccc(C(=O)NNC(=O)CCC(=O)Nc2cc(C)on2)cc1`, for which, under setting [1], the inhibition was 6.61%.

In the case of `COc1ccc(NC(=O)C2CCCN(S(=O)(=O)c3ccc4c(c3)oc(=O)n4C)C2)cc1OC` (stereo unspecified), the inhibition under setting [1] was 3.43%.

Consider `COc1cc(/C=C/C(=O)O)cc(S(=O)(=O)NCc2ccco2)c1OC`, for which the inhibition under setting [1] was 4.28%.

On to `O=C(C1=C(O)C(=O)N(CCc2ccccc2)C1c1cccnc1)c1ccco1` (stereo unspecified), for which the inhibition under setting [1] is 9.09%.

As to `CC(C)NC(=O)c1sc2nc(-c3cccs3)cc(-c3cccs3)c2c1N`, the inhibition under setting [1] was 24.2% (active).

As for `CCCc1nc(C)c(-c2ccc(OC)c(OC)c2)c(=O)[nH]1`, the inhibition under setting [1] is 2.27%.

As for `O=C(CNC(=O)c1cccc(Br)c1)N/N=C/c1cc(Br)cc(Br)c1O`, the inhibition under setting [1] is 0.13%.

In the case of `O=C(NCC(c1cccs1)N1CCOCC1)c1ccc(Cl)s1` (stereo unspecified), under setting [1], the inhibition is 7.44%.

For `CN1CCN(Cc2c(O)c(Cl)cc3c(-c4ccccc4)cc(=O)oc23)CC1`, the inhibition under setting [1] was 19.7%.

`C=CCn1c(SCC(=O)/C(C#N)=C(\C)N)nc2sc(CC)cc2c1=O`: under setting [1], the inhibition was 5.1%.

Regarding `COc1ccc(C2C(C(=O)OCC(=O)N3CCCCC3)CCC(=O)N2c2ccc(OC)cc2)cc1` (stereo unspecified), the inhibition under setting [1] was 0.13%.

Consider `CCOc1ccc(CCNC(=O)COC(=O)c2cc(OC)cc(OC)c2)cc1OCC`, for which the inhibition under setting [1] is 6.82%.

For `Cc1cccc(C)c1OCC(=O)NCc1nnc(SCC(=O)NC2CCCCC2)n1C`, the inhibition under setting [1] was 3.03%.

As to `COc1ccc(C(=O)NNC(=O)CSc2nnc(-c3cccnc3)n2C)cc1`, the inhibition under setting [1] was 10.3%.

As for `CC(C)CNc1nc(S(=O)(=O)c2ccccc2)c(Cl)s1`, under setting [1], the inhibition is -9.9%.

On to `CCOC(=O)CNc1nc(Cl)nc(NC(C)(C)C)n1`, for which the inhibition under setting [1] is 5.43%.

Regarding `COC(=O)C(Cc1ccccc1)NC(=O)C(CC(C)C)NC(=O)OC(C)(C)C` (stereo not drawn) (Boc-Leu-Phe-OMe; configuration not given here), the inhibition under setting [1] was -2.73%.

As to `Cc1ccnc(NS(=O)(=O)c2cnc(Cl)c(Br)c2)c1`, the inhibition under setting [1] is 4.88%.

On to `Cc1[nH][nH]c(=O)c1C(c1ccc(O)c([N+](=O)[O-])c1)c1c(C)[nH][nH]c1=O`, for which the inhibition under setting [1] is 14%.

Regarding `c1cc2c(cc1C1=NNC(=NC3CC3)SC1)OCCO2`, the inhibition under setting [1] is 8.68%.

`COC(=O)Nc1ccc(=O)n(Cc2c(Cl)cccc2Cl)c1`: the inhibition under setting [1] was 4.71%.

Turning to `CCOc1ccccc1OCC(=O)Nc1nnc(C)s1`, the inhibition under setting [1] is 0.54%.

Turning to `O=C(CN1CCOCC1)NNc1nc(-c2ccccc2)c2cc(Br)ccc2n1`, the inhibition under setting [1] was 20.7%.

For the compound `CCCCC(CCC(=O)Nc1ccccc1C(=O)OCC)C(=O)O` (stereo unspecified), under setting [1], the inhibition is 0.91%.

Take `CCN(CC)S(=O)(=O)c1ccc(C)c(NC(=O)c2cc(C)oc2C)c1`: under setting [1], the inhibition was 3.95%.

As for `O=C(O)CCC(=O)N(Cc1ccco1)C1CC(=O)N(c2ccccc2)C1=O` (stereo unspecified), the inhibition under setting [1] is 7.06%.

For `CCOC(=O)N1CCN(c2c(NCc3ccccc3OC)c(=O)c2=O)CC1`, the inhibition under setting [1] is 1.73%.

With `CCOC(=O)N1CCN(c2c(NCc3ccc(Cl)cc3)c(=O)c2=O)CC1`, the inhibition under setting [1] is 5.09%.

For the compound `COc1ccc(C(=O)N/N=C/c2cc3ccccc3[nH]c2=O)cc1`, the inhibition under setting [1] was 6.42%.

On to `COc1cc2ccccc2cc1C(=O)NC(=S)Nc1cccc(C(=O)O)c1C`, for which the inhibition under setting [1] was 8.01%.

In the case of `COCCNC(=S)N1CCc2cc(OC)c(OC)cc2C1COc1ccc(C(C)C)cc1` (stereo unspecified), the inhibition under setting [1] was 15.1%.

Take `CN1CCN(Cc2cc(Cl)c3cccnc3c2OC(=O)c2cccs2)CC1`: the inhibition under setting [1] was -1.84%.

For `O=C(Oc1c(CN2CCOCC2)cc(Cl)c2cccnc12)c1ccccc1`, under setting [1], the inhibition was 4.42%.

For the compound `CCOC(=O)c1cc2c(=O)n3ccccc3nc2n(CCOC)c1=NC(=O)C(C)(C)C`, under setting [1], the inhibition was 16.9%.

Take `CCOC(=O)c1cc2c(=O)n3ccccc3nc2n(CCOC)c1=NC(=O)c1ccncc1`: the inhibition is 45.3% (active) (at 30 µM, hits give high values) and 16.6% (at 100 µM (top of the series)).

As to `CCOC(=O)c1cc2c(=O)n3ccccc3nc2n(CCCOC)c1=NC(=O)c1ccncc1`, under setting [1], the inhibition was 10.7%.

What is called inhibition is the change of the read-out against control, counted positive when it falls.
